Measured potencies and affinities stand elsewhere. Values without a mark were called inactive. How the calls were made is not given here.
The compounds below were run against KSHV LANA C-terminal domain (residues 932-1162) binding to LBS DNA (UniProt O40947) (assay: inhibitors of C-LANA binding to LBS DNA, dose response, biochemical, fluorescence polarization, cherry-picked samples (AID 504725)). Settings: MBP-C-LANA / FAM-LBS DNA fluorescence polarization, percent change from plate compound-well median; series mostly up to 35 µM; activity change, negative = inhibition: at the top concentration.

Row | Structure (SMILES) | activity change, negative = inhibition
1 | NC(=S)N/N=C/c1cn(CCC(=O)O)nc1-c1cccc(Br)c1 | 2.56%
2 | COc1cccc(-c2cc(C(=O)N3CCN(S(=O)(=O)c4ccccc4)CC3)[nH]n2)c1 | -0.423%
3 | N=C1/C(=C\c2ccc(Br)o2)C(=O)N=C2SC(CC(=O)N3CCOCC3)=NN12 | -9.84%
4 | Cc1[nH][nH]c(=O)c1C(c1ccc(-c2ccc(Cl)c(C(=O)O)c2)o1)c1c(C)[nH][nH]c1=O | -11.2%
5 | Cc1ccc(S(=O)(=O)Nc2ccc(Br)cc2C(NCC(=O)O)c2ccccc2)cc1 (stereo not drawn) | 11.3%
6 | COc1ccc(NC(=O)COC(=O)c2c(-c3ccccc3)noc2C)cc1 | -2.58%
7 | CCOC(=O)c1c(C)n(C)c2ccc(OCCN(C)C)cc12 | -3.37%
8 | O=C(NCCN1CCN(C(=O)c2cccs2)CC1)c1cccs1 | 0.287%
9 | COC(=O)C1=C(N)OC2=C(C(=O)CCC2)C1c1cccs1 (stereo not drawn) | -1.63%
10 | O=C(O)c1cccc(NC2=Nc3cccc4cccc2c34)c1 | -2.81%
11 | CCC(C)[C@H](NC(=O)[C@@H]1Cc2ccccc2CN1)C(=O)Nc1ccc2c(c1)OCO2 (stereo partly drawn) | 0.254%
12 | COc1ccccc1N1CCN(S(=O)(=O)c2c(C)[nH]c(C)c2C(=O)N2CCCC2)CC1 | -0.392%
13 | O=C(CN1CCN(C(=O)CNC(=O)c2ccc3c(c2)OCO3)CC1)Nc1ccc(F)cc1 | 3.03%
14 | O=C(N/N=C\c1ccc([N+](=O)[O-])o1)c1cncc(Br)c1 | -0.045%
15 | C=CC[C@@H](CC(=O)N(CCO)Cc1ccccc1)C(=O)NC[C@H](OC(=O)[C@@H](CC=C)CC(=O)OC(C)(C)C)c1ccccc1 | -12.1%
16 | COC(=O)c1cccc(COC(=O)c2ccccc2NC(=O)c2ccco2)c1 | -0.928%
17 | Fc1ccc(-c2cc(C(F)(F)F)nc(-n3cc(Cl)cn3)n2)cc1 | -2.03%
18 | O=C(CCN1C(=O)/C(=C/c2ccco2)SC1=S)Nc1ccc(C(=O)O)c(O)c1 | -10.2%
19 | CCCc1cc(C(=O)Nc2ccc(C(=O)c3ccc(C)cc3)cc2)n(C)n1 | 3.29%

Row | Structure (SMILES) | activity change, negative = inhibition
20 | O=C(Nc1cc(Cl)ccc1-n1cncn1)c1cccs1 | 2.42%
21 | CCOc1ccc(Nc2ccc(N)c(S(=O)(=O)O)c2)cc1 | -15.9%
22 | CCCn1c(SCC(=O)NCc2cccs2)nc2c1c(=O)n(C)c(=O)n2C | 1.8%
23 | Cc1nc2c(=O)[nH]c(=S)[nH]c2[nH]c1=O | -11.5%
24 | CCCCn1c(N)c(N(CCOC)C(=O)c2cc(C)oc2C)c(=O)[nH]c1=O | 1.47%
25 | Cn1c(=O)oc2cc(S(=O)(=O)CCC(=O)N3CCN(c4ccccc4F)CC3)ccc21 | -10.4%
26 | Cc1c(Cl)cccc1NS(=O)(=O)c1ccc2c(c1)C1C=CCC1C(c1ccc(C(=O)O)cc1)N2 (stereo not drawn) | -9.15%
27 | CC(C)=C1C2C=CC1C(C(=O)Nc1cc(C)ccc1C)C2C(=O)O (stereo not drawn) | -0.451%
28 | NC(=O)C1=NOC(CNc2ncc(C(F)(F)F)cc2Cl)C1 (stereo not drawn) | -1.77%
29 | O=C(NCCCO)c1ccc2nc(-c3ccco3)c(-c3ccco3)nc2c1 | -18%
30 | CC(=O)N/C(=N\OCc1ccc(Br)cc1)c1nonc1NC(C)=O | -2.09%
31 | O=C(O)CC1(CC(=O)NCc2ccncc2)CCCCC1 | 0.912%
32 | Cc1cc(C)n(CC(=O)NNC(=O)CC(C)c2ccccc2)n1 (stereo not drawn) | -4.12%
33 | CCN(C(=O)COC(=O)CNS(=O)(=O)c1ccc(SC)c([N+](=O)[O-])c1)C1CCCCC1 | -3.89%
34 | O=C(O)/C(=C\c1cccs1)Sc1nnc(-c2ccc(F)cc2)o1 | 2.45%
35 | O=C(CN1C(=O)NC2(CCCC2)C1=O)Nc1ccccc1-c1ccccc1 | -1.4%
36 | COc1ccc(C2c3ccc(O)cc3Oc3ncn(CCCO)c(=N)c32)cc1OC (stereo not drawn) | -7.82%
37 | COc1ccc(C(=O)c2ccsc2N)cc1 | 3.03%
38 | CCN(c1ccc(C)cc1C)S(=O)(=O)c1nnc(NC(=O)c2ccco2)s1 | -0.978%
